Screening results as filed in PubChem.
HTT ATP protect = qHTS Multiplex Assay to Identify Dual Action Probes in a Cell Model of Huntington: Cytoprotection (ATP) | PC12 HTT-Q103 induced, cytoprotection, ATP luminescence, 40 h | hit rate 0.14% among 230,000 | Potency, µM (series often up to 56.4 µM), inactives show cytoprotection (ATP increase), usual class: activators; further: % of control where 0% means no effect; nearly all actives have a fitted effect of over 45% in size
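Stable PC12 Q103-GFP cells in serum-supplemented, phenol red-free DMEM; induction by tebufenozide at 100 nM final; compound dose series; cell viability quantified luminescently from ATP.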
HttQ103 aggreg = qHTS Multiplex Assay to Identify Dual Action Probes in a Cell Model of Huntington: Aggregate Formation (GFP). hit rate 1.1% among 220,000. PC12 HttQ103-GFP aggregates, Acumen cytometry, 40 h. Potency, µM (titrated, usually from 46.1 µM), inactives show top-dose activity change, negative = inhibition, hits mostly inhibitors; further: on the % scale 0 is the no-effect control and ±100 the full control effect; nearly all actives have a fitted effect of over 60% in size
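Ecdysone-promoter PC12 model expressing HTT exon 1 Q103 fused to GFP, induced by tebufenozide at 100 nM final. Compounds titrated; aggregates sized 1–25 µm scored on a 488 nm laser cytometer.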
ERK EGF block = qHTS Assay for Inhibitors of the ERK Signaling Pathway using a Homogeneous Screening Assay; Stimulation with EGF. HEK293-V1b, EGF-stimulated phospho-ERK AlphaScreen. Potency, µM (doses to about 11.5 µM), inactives show at the top dose activity change, negative = inhibition, usual class: inhibitors. hit rate 0.41% among 130,000. AID 1454, 2008;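 further: plate controls were stimulated vehicle wells for no effect and unstimulated vehicle basal for full effect; nearly all actives have a fitted effect of over 55% in size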
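EGF-stimulated (25 nM, 5 min) phospho-ERK in HEK293 cells stably expressing V1b, cells pretreated 30 min with compound at 37C. Homogeneous AlphaScreen read on lysates.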
IMPase Li inh = qHTS Assay for Identifying the Cell-Membrane Permeable IMPase Inhibitors: Potentiation with Lithium. Potency, µM (top dose mostly 59.4 µM), without a hit: top-dose activity, negative = IMPase inhibition, actives largely listed as inhibitors. hit rate 0.35% among 210,000. CHO-M1 cells, IP1 TR-FRET (IP-One), carbachol + lithium;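 further: IP1 builds up when IMPase is blocked and the TR-FRET signal falls; plate controls were basal vehicle for no effect and high inhibitor control for full effect; nearly all actives have a fitted effect of over 50% in size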
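Steps: plate 2000 CHO-M1 cells per well and culture 16–30 h; add compound and lithium; incubate 30 min, 37C; add d2-IP1 tracer and Eu cryptate anti-IP1 antibody in lysis buffer; read after 10 min at room temperature.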
NPSR antagonist = qHTS Assay for Antagonists of the Neuropeptide S Receptor: cAMP Signal Transduction. CHO-NPSR cells, cAMP TR-FRET, antagonist mode. Potency, µM (titrated, usually from 38.3 µM), inactives show at the top dose activity change, negative = inhibition, hits mostly inhibitors. hit rate 1% among 220,000. AID 1461, 2008; further: on the % scale 0 is the no-effect control and ±100 the full control effect; nearly all actives have a fitted effect of over 50% in size
Target sequence (Q6W5P4 whole entry, looked up): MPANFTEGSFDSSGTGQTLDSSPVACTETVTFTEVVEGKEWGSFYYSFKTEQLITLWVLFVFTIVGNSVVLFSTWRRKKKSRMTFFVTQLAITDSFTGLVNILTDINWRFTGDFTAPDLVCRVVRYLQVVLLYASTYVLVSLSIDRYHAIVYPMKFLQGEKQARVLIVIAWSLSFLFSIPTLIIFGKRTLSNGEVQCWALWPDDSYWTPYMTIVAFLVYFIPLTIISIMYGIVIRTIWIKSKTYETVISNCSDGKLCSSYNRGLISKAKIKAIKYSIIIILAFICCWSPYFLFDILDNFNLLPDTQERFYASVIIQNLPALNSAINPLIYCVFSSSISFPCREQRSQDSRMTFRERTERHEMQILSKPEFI
The depositor's hits bear a star; [ ] = dose if it differs, or a comment. Most compounds without a hit are left out; they make up all but 1.9% or so of the library. The call rests on the fitted dose curve; in most records, active means well fitted curve in the direction sought with a large enough effect; inconclusive means small, poorly fitted or top-dose-only effect, or another doubt; inactive means no such curve, though single readings can be large; an effect the other way counts as inactive or inconclusive. Potency means the concentration at half of the fitted maximal effect.

What do the screens show for `CCCCN1/C(=C/c2ccc3ccccc3[n+]2CC)Sc2ccccc21`?
HTT ATP protect: -59%[10 µM]; HttQ103 aggreg: 2.5µM*; ERK EGF block: inconclusive; IMPase Li inh: -1%; NPSR antagonist: -51%

What do the screens show for `[O-][N+]1=c2ccc(Nc3ccccc3)cc2=NC12CCCCC2`?
HTT ATP protect: -109%; HttQ103 aggreg: inconclusive; IMPase Li inh: 68%[38.3 µM]; NPSR antagonist: 10µM*

How did O=C(O)CCS(=O)(=O)c1nc(-c2cccs2)cc(C(F)(F)F)n1 do in these assays?
HTT ATP protect: 4%; HttQ103 aggreg: inconclusive; IMPase Li inh: -3%[38.3 µM]; NPSR antagonist: -6%[46.1 µM]

How did CCOc1ccccc1N1CCN(C(=O)CCCN2C(=O)c3cccc4cccc(c34)C2=O)CC1 do in these assays?
HTT ATP protect: -16%[10 µM]; HttQ103 aggreg: 20µM*; ERK EGF block: 6%; IMPase Li inh: 14%; NPSR antagonist: inconclusive

Results for CC(C)NC(=O)CSc1nc(-c2cccs2)cc(-c2ccccc2)c1C#N ?
HTT ATP protect: 11%[1.9 µM]; HttQ103 aggreg: -6%; ERK EGF block: 4%; IMPase Li inh: inconclusive; NPSR antagonist: 10µM*

How did CCCCC(C)n1[nH]c(=O)c2c(C)cc(C)nc21 (centres undefined) do in these assays?
HTT ATP protect: 33%[10 µM]; HttQ103 aggreg: 12%[9.22 µM]; ERK EGF block: -8%[57.5 µM]; NPSR antagonist: 0%

How did COc1ccc2[nH]c3c(=S)nc[nH]c3c2c1 do in these assays?
HTT ATP protect: 20%[10 µM]; HttQ103 aggreg: 5%[9.22 µM]; ERK EGF block: -7%; IMPase Li inh: 2.8µM*; NPSR antagonist: 29%

What do the screens show for `O=C(Oc1c(Br)cc([N+](=O)[O-])cc1Br)c1cccnc1`?
HTT ATP protect: 34%[10 µM]; HttQ103 aggreg: 35µM*; ERK EGF block: -1%; IMPase Li inh: -1%; NPSR antagonist: 7%

Results for CCCC(=O)NCCc1c(I)[nH]c2ccc(OC)cc12 ?
HTT ATP protect: -35%; IMPase Li inh: 1%

Results for CCOc1cc(C2C(C(=O)c3ccco3)=C(O)C(=O)N2CCc2ccccc2)ccc1O (centres undefined) ?
HTT ATP protect: -13%[10 µM]; HttQ103 aggreg: 30%; IMPase Li inh: 2%[38.3 µM]; NPSR antagonist: -8%[46.1 µM]

What do the screens show for `Cc1ccc(S/C=C\C(=O)c2ccccc2)cc1`?
HTT ATP protect: -77%; HttQ103 aggreg: -17%; IMPase Li inh: 2%[38.3 µM]; NPSR antagonist: 13µM*

What do the screens show for `O=[N+]([O-])c1cc(Cl)cc(/C=N\Nc2ccccn2)c1O`?
HTT ATP protect: -72%; HttQ103 aggreg: 2.2µM*; IMPase Li inh: 1%[38.3 µM]; NPSR antagonist: 0%[46.1 µM]

What do the screens show for `COc1ccc2nc(Sc3c([N+](=O)[O-])nc(C)n3Cc3ccccc3)[nH]c2c1`?
HTT ATP protect: 13µM*; IMPase Li inh: 0%[38.3 µM]; NPSR antagonist: -26%[46.1 µM]

Results for Cc1ccc(C)c2c1[nH]c1ccccc12 ?
HTT ATP protect: 34%; HttQ103 aggreg: 4%; IMPase Li inh: 25%[38.3 µM]; NPSR antagonist: 9%[46.1 µM]

How did O=C(NC(Nc1ncc(S(=O)(=O)c2ccc([N+](=O)[O-])cc2)s1)(C(F)(F)F)C(F)(F)F)c1ccc(Cl)cc1 do in these assays?
HTT ATP protect: -12%; HttQ103 aggreg: inconclusive; IMPase Li inh: 24%[38.3 µM]; NPSR antagonist: 13µM*

Results for O=C(N/N=C/c1ccccc1C(=O)O)c1ccc(COc2cccc3cccnc23)cc1 ?
HttQ103 aggreg: -25%; ERK EGF block: 0%; IMPase Li inh: -7%; NPSR antagonist: 8%

How did CC(C)CNS(=O)(=O)c1ccc(CCC(=O)N2CCN(Cc3ccc4c(c3)OCO4)CC2)cc1 do in these assays?
HTT ATP protect: -18%[0.074 µM]; HttQ103 aggreg: 11µM*; ERK EGF block: 3%; IMPase Li inh: 7%; NPSR antagonist: -10%[46.1 µM]

What do the screens show for `O=C(Nc1ccc(Cl)c(Cl)c1)OCc1cnc(Cl)s1`?
HTT ATP protect: 0%; HttQ103 aggreg: -24%; IMPase Li inh: 10%[38.3 µM]; NPSR antagonist: -18%[46.1 µM]

What do the screens show for `Cn1c2c(c(=O)n(C)c1=O)C(NS(=O)(=O)c1ccccc1)(C(F)(F)F)C(=O)N2` (centres undefined)?
HTT ATP protect: 3.5µM*; HttQ103 aggreg: 11%; IMPase Li inh: -12%[38.3 µM]; NPSR antagonist: -1%[46.1 µM]

How did Cc1cccc(N2CCN(C(=O)c3ccc(CS(=O)(=O)c4ccccc4C)o3)CC2C)c1 (centres undefined) do in these assays?
HTT ATP protect: -143%[0.074 µM]; HttQ103 aggreg: 22µM*; IMPase Li inh: 15%[38.3 µM]; NPSR antagonist: -1%[46.1 µM]

What do the screens show for `CCCCCCN`?
HTT ATP protect: -16%; IMPase Li inh: 7%

Results for COc1ccc(-c2nn(-c3ccccc3)cc2/C=N/N=C(N)N)cc1OC ?
HTT ATP protect: 2%[10 µM]; HttQ103 aggreg: 9%; ERK EGF block: 25µM*; IMPase Li inh: 10%; NPSR antagonist: -18%

How did Cc1cc(C(=O)CSCCCn2c(=O)[nH]c3ccccc32)c(C)n1C do in these assays?
HTT ATP protect: -2%[10 µM]; HttQ103 aggreg: 27%; IMPase Li inh: 4%[38.3 µM]; NPSR antagonist: -16%[46.1 µM]

Results for COc1ccc(CC(=O)Nc2ccc3c(c2)CCC3)cc1OC ?
HTT ATP protect: 2%; HttQ103 aggreg: 13µM*; IMPase Li inh: 22%[38.3 µM]; NPSR antagonist: inconclusive

What do the screens show for `O=C(COC(=O)CCSc1ccc(Cl)cc1)Nc1ccc(F)cc1`?
HTT ATP protect: 0%[10 µM]; HttQ103 aggreg: -4%; ERK EGF block: -5%; IMPase Li inh: 0%; NPSR antagonist: 17%

How did COc1cc2oc(=O)cc(-c3ccc(-c4sccc4C=O)cc3)c2c(OC)c1OC do in these assays?
HTT ATP protect: -37%; IMPase Li inh: 20%

What do the screens show for `COC(=O)C1=C(C(=O)OC)[C@@H]2N(Cc3ccccc3)c3ccccc3[C@@]23C[C@@H](C(=O)OC)N(C(=O)NCc2ccccc2)C3=C1`?
HTT ATP protect: 8%; ERK EGF block: -1%; IMPase Li inh: 12%

What do the screens show for `COCCn1c(=O)c(-c2ccc(OC)cc2)nc2cnc(Oc3ccccc3)nc21`?
HTT ATP protect: 8%; ERK EGF block: 14%; IMPase Li inh: 1%

Results for COc1ccc(NC(=O)N2CCc3nc(-c4ccc(OC)cc4C)c4c(c3C2)CO[C@@H](c2ccccc2)C4)cc1 ?
HTT ATP protect: -9%[10 µM]; IMPase Li inh: -1%
